Experimental data: PubChem BioAssay (EPA / NIEHS)
Inconclusive results are not listed. Activity calls are given as the source filed them. Rule for the calls: active = hit-call score of the fitted dose curve at least 0.9, where 1 is the maximum; inconclusive = response in the unintended direction; inactive = score below 0.9.

How the values were obtained:
[1] = biological target: human Esterase Plasma (ES), BCHE (gene 590) (UniProt P06276); assay: NVS_ENZ_hES: NovaScreen (NVS) Enzymatic Assay for human Esterase Plasma (ES) (AID 2283157)
Procedure, shortened: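 Screening ran at 25 uM in duplicate, followed by singleton concentration series reaching 50 uM for actives. Human plasma protein, colorimetric detection, 0.25 h exposure, DMSO negative control.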

CDK2 (gene 1017) = CDK2 (gene 1017) (UniProt P24941); assay: NVS_ENZ_hCDK2: NovaScreen (NVS) Enzymatic Assay for human Cyclin-Cependent Kinase 2 (CDK2) (AID 2283144)
Procedure: (§1) NVS_ENZ_hCDK2 is a biochemical, single-readout assay that uses extracted gene-proteins in a cell-free assay. Measurements were taken 1 hour after chemical dosing in a 384-well plate.NVS_ENZ_hCDK2 is one of one assay component(s) measured or calculated from the NVS_ENZ_hCDK2 assay. It is designed to make measurements of enzyme activity, a form of enzyme reporter, as detected with fluorescence intensity signals by Fluorescence and electrophoretic mobility shift technology.Data from the assay component NVS_ENZ_hCDK2 was analyzed into 1 assay endpoint. This assay endpoint, NVS_ENZ_hCDK2, was analyzed in the positive analysis fitting direction relative to DMSO as the negative control and baseline of activity. Using a type of enzyme reporter, loss-of-signal activity can be used to understand changes in the enzymatic activity as they relate to the gene CDK2. Furthermore, this assay endpoint can be referred to as a primary readout, because this assay has produced multiple assay endpoints where this one serves a enzymatic activity function. To generalize the intended target to other relatable targets, this assay endpoint is annotated to the kinase intended target family, where the subfamily is serine/threonine kinase. […]

[2] = biological target: human Colony Stimulating Factor 1 Receptor (CSF1R), CSF1R (gene 1436) (UniProt P07333); assay: NVS_ENZ_hCSF1R: NovaScreen (NVS) Enzymatic Assay for human Colony Stimulating Factor 1 Receptor (CSF1R) (AID 2283150)
Procedure: as §1, with “NVS_ENZ_hCSF1R” for “NVS_ENZ_hCDK2”, “plate.NVS_ENZ_hCSF1R” for “plate.NVS_ENZ_hCDK2”, “NVS_ENZ_hCSF1R,” for “NVS_ENZ_hCDK2,”, “CSF1R.” for “CDK2.”, “receptor tyrosine” for “serine/threonine”

[3] = biological target: human Dual Specificity Protein Phosphatase 3 (DUSP3), DUSP3 (gene 1845) (UniProt P51452); assay: NVS_ENZ_hDUSP3: NovaScreen (NVS) Enzymatic Assay for human Dual Specificity Protein Phosphatase 3 (DUSP3) (AID 2283152);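 note: phosphatase activity of recombinant human DUSP3 on a fluorogenic substrate without cells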
Procedure, shortened: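 Cell-free fluorescence-intensity enzyme activity assay with recombinant protein and substrate; loss of signal fitted relative to DMSO baseline. Primary screen in duplicate at 25 uM, actives then run in concentration series; measured 0 h after dosing.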

[4] = biological target: human Elastase, ELANE (gene 1991) (UniProt P08246); assay: NVS_ENZ_hElastase: NovaScreen (NVS) Enzymatic Assay for human Elastase (AID 2283153)
Procedure, shortened: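 Concentration-response to 50 uM max, run singly for chemicals passing a threshold (e.g., 30% inhibition) in a duplicate 25 uM single-point screen. Neutrophil-derived human elastase, absorbance read-out of enzyme activity at 1.5 h; DMSO baseline.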

[5] = biological target: human Ephrin type-A Receptor 1 (EphA1), EPHA1 (gene 2041) (UniProt P21709); assay: NVS_ENZ_hEphA1: NovaScreen (NVS) Enzymatic Assay for human Ephrin type-A Receptor 1 (EphA1) (AID 2283158);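 note: activity is signal loss versus DMSO meaning EphA1 kinase inhibition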
Procedure, shortened: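 Chemicals first tested in duplicate at 25 uM against recombinant EphA1 with a fluorescent substrate; those passing threshold went to singleton dose-response topping at 50 uM. Activity read 1 h later as mobility-shift fluorescence, loss of signal relative to DMSO.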

[6] = biological target: human FYN Proto-Oncogene, Src family Tyrosine Kinase (Fyn), FYN (gene 2534) (UniProt P06241); assay: NVS_ENZ_hFyn: NovaScreen (NVS) Enzymatic Assay for human FYN Proto-Oncogene, Src family Tyrosine Kinase (Fyn) (AID 2283161)
Procedure, shortened: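 Cell-free kinase activity read by fluorescence after mobility-shift separation of substrate and product, 1 h post-dose. Initial single concentration 25 uM in duplicate, then concentration-response follow-up; DMSO baseline.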

[7] = biological target: Glycogen synthase kinase-3 beta (Homo sapiens) (UniProt P49841); assay: NVS_ENZ_hGSK3b: NovaScreen (NVS) Enzymatic Assay for human Glycogen Synthase Kinase-3 beta (GSK3b) (AID 2283165)
Procedure: NVS_ENZ_hGSK3b is a biochemical, single-readout assay that uses extracted gene-proteins in a cell-free assay. Measurements were taken 1 hour after chemical dosing in a 384-well plate.NVS_ENZ_hGSK3b is one of one assay component(s) measured or calculated from the NVS_ENZ_hGSK3b assay. It is designed to make measurements of enzyme activity, a form of enzyme reporter, as detected with fluorescence intensity signals by Fluorescence and electrophoretic mobility shift technology.Data from the assay component NVS_ENZ_hGSK3b was analyzed into 1 assay endpoint. This assay endpoint, NVS_ENZ_hGSK3b, was analyzed in the positive analysis fitting direction relative to DMSO as the negative control and baseline of activity. Using a type of enzyme reporter, loss-of-signal activity can be used to understand changes in the enzymatic activity as they relate to the gene GSK3B. Furthermore, this assay endpoint can be referred to as a primary readout, because this assay has produced multiple assay endpoints where this one serves a enzymatic activity function. To generalize the intended target to other relatable targets, this assay endpoint is annotated to the kinase intended target family, where the subfamily is serine/threonine kinase.
Binding assays used specific radioligands (tritiated, iodinated) with non-radioactive competitive displacement ligands in agonist or antagonist protocols (as indicated) and various reference compounds and inhibitors to titrate specific binding to receptors and transporters. Most enzyme assays (CYPs, kinases, phosphatases, proteases, HDACs) used recombinant protein and specific substrates (fluorescence mostly, some colorimetric and radioactive) and inhibitors, followed by a biochemical separation of substrate and product. All assays for the biochemical HTS were initially run in duplicate at a single concentration (10 uM for CYP450 assays and 25 uM for all others). […]

[8] = biological target: Histone deacetylase 3 (Homo sapiens) (UniProt O15379); assay: NVS_ENZ_hHDAC3: NovaScreen (NVS) Enzymatic Assay for human Histone Deacetylase 3 (HDAC3) (AID 2283163)
Procedure, shortened: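 Cell-free enzyme format: loss of fluorescent product after mobility-shift separation, 1 h incubation, recombinant human HDAC3. Single 25 uM duplicate screen first, then concentration series to a 50 uM top for hits; DMSO as baseline.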

[9] = biological target: human Casein Kinase 1-delta (CK1D), CSNK1D (gene 1453) (UniProt P48730); assay: NVS_ENZ_hCK1D: NovaScreen (NVS) Enzymatic Assay for human Casein Kinase 1-delta (CK1D) (AID 2283148)
Procedure: as §1, with “NVS_ENZ_hCK1D” for “NVS_ENZ_hCDK2”, “plate.NVS_ENZ_hCK1D” for “plate.NVS_ENZ_hCDK2”, “NVS_ENZ_hCK1D,” for “NVS_ENZ_hCDK2,”, “CSNK1D.” for “CDK2.”

Sequence of Glycogen synthase kinase-3 beta (Homo sapiens) (P49841 whole entry, looked up): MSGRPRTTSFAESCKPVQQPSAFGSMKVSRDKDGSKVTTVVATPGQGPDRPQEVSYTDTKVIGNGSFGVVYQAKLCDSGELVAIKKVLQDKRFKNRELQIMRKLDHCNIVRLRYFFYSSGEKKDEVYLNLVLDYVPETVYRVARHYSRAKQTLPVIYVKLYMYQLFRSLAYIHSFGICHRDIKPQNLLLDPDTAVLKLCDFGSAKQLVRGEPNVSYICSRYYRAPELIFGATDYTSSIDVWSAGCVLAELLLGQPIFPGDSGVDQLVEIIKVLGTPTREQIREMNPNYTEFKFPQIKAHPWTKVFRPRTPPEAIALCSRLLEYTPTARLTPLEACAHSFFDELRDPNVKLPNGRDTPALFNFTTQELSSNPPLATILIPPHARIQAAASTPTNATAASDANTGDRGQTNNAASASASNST
Sequence of human Esterase Plasma (ES), BCHE (gene 590) (P06276 whole entry, looked up): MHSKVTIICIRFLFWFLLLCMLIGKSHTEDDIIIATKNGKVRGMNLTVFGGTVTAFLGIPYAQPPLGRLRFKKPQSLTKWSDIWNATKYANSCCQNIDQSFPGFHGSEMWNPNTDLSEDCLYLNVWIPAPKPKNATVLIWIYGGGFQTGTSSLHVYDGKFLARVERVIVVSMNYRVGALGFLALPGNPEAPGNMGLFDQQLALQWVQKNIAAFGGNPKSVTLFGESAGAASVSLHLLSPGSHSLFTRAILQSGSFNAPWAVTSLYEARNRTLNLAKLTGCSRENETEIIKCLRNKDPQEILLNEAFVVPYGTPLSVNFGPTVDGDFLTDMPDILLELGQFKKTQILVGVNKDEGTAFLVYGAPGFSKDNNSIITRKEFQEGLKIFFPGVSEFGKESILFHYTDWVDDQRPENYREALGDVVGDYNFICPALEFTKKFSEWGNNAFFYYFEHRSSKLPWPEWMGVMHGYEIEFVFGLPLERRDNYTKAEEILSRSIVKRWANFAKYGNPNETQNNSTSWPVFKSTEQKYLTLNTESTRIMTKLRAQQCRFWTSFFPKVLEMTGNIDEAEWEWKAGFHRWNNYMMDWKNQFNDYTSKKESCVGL
Sequence of human Ephrin type-A Receptor 1 (EphA1), EPHA1 (gene 2041) (P21709 whole entry, looked up): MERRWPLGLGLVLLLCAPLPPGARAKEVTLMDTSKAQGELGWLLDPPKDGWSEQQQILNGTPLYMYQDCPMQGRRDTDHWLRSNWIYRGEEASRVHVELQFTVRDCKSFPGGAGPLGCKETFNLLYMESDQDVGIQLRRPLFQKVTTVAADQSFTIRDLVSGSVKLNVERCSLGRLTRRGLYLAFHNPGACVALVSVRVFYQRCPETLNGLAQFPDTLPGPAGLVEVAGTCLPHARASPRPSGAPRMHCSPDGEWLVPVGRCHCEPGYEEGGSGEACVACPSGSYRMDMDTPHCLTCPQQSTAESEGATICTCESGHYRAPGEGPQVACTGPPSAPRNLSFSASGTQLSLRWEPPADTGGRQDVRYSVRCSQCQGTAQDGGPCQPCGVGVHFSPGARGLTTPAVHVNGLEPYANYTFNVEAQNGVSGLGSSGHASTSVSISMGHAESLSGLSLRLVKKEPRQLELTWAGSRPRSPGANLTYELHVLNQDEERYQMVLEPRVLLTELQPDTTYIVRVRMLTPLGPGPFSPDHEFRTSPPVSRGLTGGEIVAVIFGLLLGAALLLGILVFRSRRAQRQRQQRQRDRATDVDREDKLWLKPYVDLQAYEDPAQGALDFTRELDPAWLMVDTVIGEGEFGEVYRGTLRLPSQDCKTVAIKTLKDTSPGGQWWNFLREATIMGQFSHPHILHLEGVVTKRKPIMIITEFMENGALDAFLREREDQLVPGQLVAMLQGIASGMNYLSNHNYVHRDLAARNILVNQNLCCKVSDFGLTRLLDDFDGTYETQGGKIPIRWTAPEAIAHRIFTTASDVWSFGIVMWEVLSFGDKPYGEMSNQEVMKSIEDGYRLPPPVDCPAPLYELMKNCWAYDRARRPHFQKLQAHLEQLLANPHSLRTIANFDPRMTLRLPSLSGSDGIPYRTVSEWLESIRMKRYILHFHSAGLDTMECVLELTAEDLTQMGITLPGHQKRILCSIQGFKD
Sequence of human Dual Specificity Protein Phosphatase 3 (DUSP3), DUSP3 (gene 1845) (P51452 whole entry, looked up): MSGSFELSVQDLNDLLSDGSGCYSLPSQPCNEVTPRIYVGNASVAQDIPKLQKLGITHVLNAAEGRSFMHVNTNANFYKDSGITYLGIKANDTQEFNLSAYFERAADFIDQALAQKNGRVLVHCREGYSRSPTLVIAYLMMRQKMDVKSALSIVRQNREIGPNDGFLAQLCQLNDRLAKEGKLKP
Sequence of human Casein Kinase 1-delta (CK1D), CSNK1D (gene 1453) (P48730 whole entry, looked up): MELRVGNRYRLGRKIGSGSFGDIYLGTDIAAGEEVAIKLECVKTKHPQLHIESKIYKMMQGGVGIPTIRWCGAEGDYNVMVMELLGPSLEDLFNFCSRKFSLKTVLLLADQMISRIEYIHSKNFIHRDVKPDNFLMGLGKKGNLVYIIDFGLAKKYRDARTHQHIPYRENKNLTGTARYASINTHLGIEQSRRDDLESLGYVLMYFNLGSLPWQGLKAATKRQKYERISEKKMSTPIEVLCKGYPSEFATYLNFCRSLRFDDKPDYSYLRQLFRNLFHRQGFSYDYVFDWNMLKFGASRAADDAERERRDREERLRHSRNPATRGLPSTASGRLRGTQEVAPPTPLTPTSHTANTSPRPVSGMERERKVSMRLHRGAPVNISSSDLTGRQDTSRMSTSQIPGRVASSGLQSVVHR
Sequence of human Colony Stimulating Factor 1 Receptor (CSF1R), CSF1R (gene 1436) (P07333 whole entry, looked up): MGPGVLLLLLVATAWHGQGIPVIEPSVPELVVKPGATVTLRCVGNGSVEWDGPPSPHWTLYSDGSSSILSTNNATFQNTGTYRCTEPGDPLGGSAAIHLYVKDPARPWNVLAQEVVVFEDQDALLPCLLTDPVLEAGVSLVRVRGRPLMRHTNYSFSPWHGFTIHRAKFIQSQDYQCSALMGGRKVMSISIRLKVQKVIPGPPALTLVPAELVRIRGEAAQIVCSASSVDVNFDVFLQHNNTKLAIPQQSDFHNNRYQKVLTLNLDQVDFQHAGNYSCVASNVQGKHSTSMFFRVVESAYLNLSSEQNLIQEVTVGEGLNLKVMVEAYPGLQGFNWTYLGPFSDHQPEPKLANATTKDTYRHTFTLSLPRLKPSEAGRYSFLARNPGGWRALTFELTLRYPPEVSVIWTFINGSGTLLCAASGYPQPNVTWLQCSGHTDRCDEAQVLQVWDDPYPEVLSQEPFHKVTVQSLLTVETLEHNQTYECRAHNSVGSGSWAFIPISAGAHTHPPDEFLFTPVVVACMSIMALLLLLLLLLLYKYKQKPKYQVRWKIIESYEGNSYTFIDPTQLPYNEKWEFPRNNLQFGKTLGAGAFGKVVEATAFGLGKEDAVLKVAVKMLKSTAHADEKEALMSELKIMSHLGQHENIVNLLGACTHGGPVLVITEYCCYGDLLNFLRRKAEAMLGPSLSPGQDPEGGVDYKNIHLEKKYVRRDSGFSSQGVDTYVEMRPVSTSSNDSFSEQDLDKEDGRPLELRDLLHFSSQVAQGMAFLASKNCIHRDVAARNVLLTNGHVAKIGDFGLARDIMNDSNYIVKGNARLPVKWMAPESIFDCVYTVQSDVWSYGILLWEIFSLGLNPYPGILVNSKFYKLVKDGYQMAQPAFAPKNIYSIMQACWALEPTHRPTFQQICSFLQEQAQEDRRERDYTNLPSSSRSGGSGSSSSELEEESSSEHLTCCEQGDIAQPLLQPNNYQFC
Sequence of Histone deacetylase 3 (Homo sapiens) (O15379 whole entry, looked up): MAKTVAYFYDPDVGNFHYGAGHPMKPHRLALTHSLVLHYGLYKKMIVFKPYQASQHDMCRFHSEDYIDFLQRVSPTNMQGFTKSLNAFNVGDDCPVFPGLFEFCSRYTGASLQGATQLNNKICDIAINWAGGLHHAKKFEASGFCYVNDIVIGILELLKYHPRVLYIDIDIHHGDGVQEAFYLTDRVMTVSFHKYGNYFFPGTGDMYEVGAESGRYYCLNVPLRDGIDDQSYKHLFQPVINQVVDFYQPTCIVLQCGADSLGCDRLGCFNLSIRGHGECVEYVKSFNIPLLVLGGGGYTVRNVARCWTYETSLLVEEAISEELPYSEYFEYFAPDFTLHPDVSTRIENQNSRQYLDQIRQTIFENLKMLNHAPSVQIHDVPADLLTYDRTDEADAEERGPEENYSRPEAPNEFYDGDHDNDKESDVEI
Sequence of human FYN Proto-Oncogene, Src family Tyrosine Kinase (Fyn), FYN (gene 2534) (P06241 whole entry, looked up): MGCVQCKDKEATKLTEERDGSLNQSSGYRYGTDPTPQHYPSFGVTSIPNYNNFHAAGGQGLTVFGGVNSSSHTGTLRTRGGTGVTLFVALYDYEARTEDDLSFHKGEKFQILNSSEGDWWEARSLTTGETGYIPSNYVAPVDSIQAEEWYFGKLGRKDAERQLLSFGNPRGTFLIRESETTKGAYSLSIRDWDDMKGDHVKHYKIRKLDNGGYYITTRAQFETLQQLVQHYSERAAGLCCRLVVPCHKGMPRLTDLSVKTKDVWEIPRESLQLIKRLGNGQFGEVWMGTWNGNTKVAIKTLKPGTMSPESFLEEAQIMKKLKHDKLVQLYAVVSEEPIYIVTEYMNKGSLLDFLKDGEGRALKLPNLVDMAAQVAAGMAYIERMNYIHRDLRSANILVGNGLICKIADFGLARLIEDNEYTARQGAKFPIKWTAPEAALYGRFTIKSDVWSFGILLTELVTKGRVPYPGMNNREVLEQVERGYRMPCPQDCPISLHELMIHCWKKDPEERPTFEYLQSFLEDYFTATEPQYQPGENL
Sequence of human Elastase, ELANE (gene 1991) (P08246 whole entry, looked up): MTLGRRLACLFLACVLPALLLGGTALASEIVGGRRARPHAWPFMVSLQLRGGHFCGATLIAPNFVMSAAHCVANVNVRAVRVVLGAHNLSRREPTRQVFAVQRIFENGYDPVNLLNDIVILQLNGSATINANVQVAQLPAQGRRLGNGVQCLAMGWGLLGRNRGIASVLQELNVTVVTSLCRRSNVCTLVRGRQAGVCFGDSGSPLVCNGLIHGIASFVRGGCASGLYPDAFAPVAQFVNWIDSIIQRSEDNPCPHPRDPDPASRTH

CCCCc1oc2ccccc2c1C(=O)c1cc(I)c(OCCN(CC)CC)c(I)c1
outcome [1]: inactive

Cc1[nH]nc2c1N=C(c1ccccc1Cl)c1cc([N+](=O)[O-])ccc1N2
AC50 (CDK2 (gene 1017)): 0.0067 µM (active) | AC50 [2]: 0.00229 µM (active) | AC50 [3]: 16.9 µM (active) | AC50 [4]: 4.93 µM (active) | AC50 [5]: 8.96 µM (active) | outcome [6]: inactive | AC50 [7]: 0.00229 µM (active)

CCC(C)c1ccccc1O (centres undefined)
outcome [8]: inactive

CS(=O)(=O)c1ccc([C@@H](CC2CCCC2)C(=O)Nc2cnccn2)cc1Cl
outcome [9]: inactive | AC50 [3]: 6.36 µM (active)

CCCCCCCCCCCC
outcome [5]: inactive

CCCCCCCCCCCCCCCCCC[N+](C)(C)Cc1ccccc1
AC50 [3]: 4.54 µM (active) | outcome [5]: inactive

Cc1ccc(C(=O)c2ccccc2)cc1
outcome [5]: inactive

O=C(c1ccccc1)c1ccccc1
outcome [7]: inactive

CCCCC=O
outcome [7]: inactive

CN(C)CCOC(c1ccccc1)c1ccccc1
AC50 [1]: 11.4 µM (active)

CCCCCCCCCCCCOS(=O)(=O)O
outcome (CDK2 (gene 1017)): inactive | outcome [9]: inactive | AC50 [2]: 29.1 µM (active) | outcome [5]: inactive | outcome [8]: inactive

CC1=NN(c2ccccc2)C(=O)C1
outcome [5]: inactive

CC(C)(C)c1ccc(O)c(O)c1
outcome [5]: inactive

N=C(N)c1ccc(OCCCCCOc2ccc(C(=N)N)cc2)cc1
AC50 [1]: 6.56 µM (active)

O=C(CCCN1CCC(O)(c2ccc(Cl)cc2)CC1)c1ccc(F)cc1
AC50 [1]: 6.15 µM (active)

CCCCCCCCCCCCCCCC(=O)OC
AC50 [3]: 6.25 µM (active)

O=C(NO)c1ccccc1
outcome [5]: inactive
